Assay results reported in PubChem BioAssay AID588398 (Broad Institute, 2011).
The whole screen tested about 1,200 compounds, of which about 110 (9.2%) were called active. Another 8% or so got no clear call; they are omitted. Not all results are given here. Entries with a potency or affinity are not part of this list. Values without a mark were called inactive.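 The calls were made as follows: active = pathway reporter half-maximal dose under half the control reporter's, or control reporter unaffected while pathway reporter is inhibited; inconclusive = either signal flat at 30 to 70% inhibition or poorly fitted; inactive = the rest.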

Assay: LMP1 TES1 pathway selectivity over dsRED control – imaging, HEK293T, dual-color eGFP/dsRED, cherry-picks, selectivity assay for LMP1 NF-kB inhibitor project, dose response (AID 588398);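 also: 0% = median of neutral control wells and -100% = median of MG132 positive control wells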
Conditions: 48 h; HEK293T Tet-On dsRED counter-screen channel, at 19.5 µM (top of the series); activity change, negative = inhibition: at the top concentration

| SMILES | activity change, negative = inhibition [%] | outcome |
| --- | --- | --- |
| COc1cc(/C=N/NC(=S)Nc2cccc(C(=O)O)c2)ccc1O | 4.99 | – |
| O=C(Nc1ccc(C(=O)N2CCOCC2)cc1)Nc1cccc(C(F)(F)F)c1 | -84.7 | – |
| O=C(NC1=NCCS1)c1cc2ccccc2o1 | -20.6 | – |
| COc1cc2c(cc1OC)-c1cc(Nc3ccc4c(c3)OCCO4)nc(=O)n1CC2 | 3.53 | – |
| COc1ccccc1-n1c(-c2ccccc2)n[nH]c1=S | -2.33 | – |
| COc1ccc(/C(CC2OC(=O)c3ccccc32)=N\NC(N)=O)cc1 (centres undefined) | 9.72 | – |
| COc1ccc(N/N=C/c2c(C(=O)O)ccc3ccccc23)cc1 | -82.7 | – |
| COc1ccccc1C=NN=Cc1ccccc1O | 11.8 | – |
| O=C(Nc1ccc(F)c(F)c1)C1CCCCC1 | -0.709 | – |
| CCCSc1ccc([C@@H]2[C@H]3C(=O)N(C)C(=O)[C@H]3[C@]3(C(=O)OC)CCCN23)cc1OC | 2.29 | – |
| CC[C@]1(C(=O)OC)[C@H]2C(=O)N(Cc3ccccc3)C(=O)[C@H]2[C@H]2CN=C(SCc3ccc(Cl)cc3)N21 | -97.1 | – |
| COc1ccc(-n2c(C)c(C(C)=O)c3cc(OC(C)=O)ccc32)cc1 | -87.7 | – |
| COc1ccc(S(=O)(=O)N2CCC(C(=O)NC3CC3)CC2)cc1OC | 2.11 | – |
| O=C(C1CCCCC1)N1CCN(c2ccnc3cc(Cl)ccc23)CC1 | -8.83 | – |
| C[n+]1c2n(c3ccccc31)N=C(c1cc(C(C)(C)C)c(O)c(C(C)(C)C)c1)CS2 | -79 | – |
| CC(=NNc1nc2ccccc2o1)c1ncccn1 | -91.1 | – |
| CC(=NNc1nc2ccccc2s1)c1ncccn1 | -99.9 | – |
| Brc1cccc(-c2cnco2)c1 | 18.5 | – |
| COc1ccccc1NC(=O)C(=O)N/N=C(\C)CC(=O)Nc1ccccc1C(F)(F)F | 7.02 | – |
| COc1ccc(NC(=O)Cn2nnc(C(=O)NCc3ccccc3)c2N)c(OC)c1 | 114 | – |
| COC(=O)c1cccc(COC(=O)c2ccccc2NC(=O)c2ccco2)c1 | 0.293 | – |
| Cn1c(=O)c2c(nc(NCc3ccco3)n2C/C=C/c2ccccc2)n(C)c1=O | -18.9 | – |
| O=C(CCS(=O)(=O)c1ccccc1)Nc1nccs1 | -25.5 | – |
| Oc1c(N=NC(=S)Nc2ccccc2F)c2ccccc2n1Cc1cccc(Cl)c1 | 19.5 | – |
| CCCCCCNC(=O)O[C@]12C[C@@H](C(=O)OC)[C@@H](C(=O)OC)C[C@@]1(O)CN(S(=O)(=O)c1ccc(C)cc1)C2 | -4.81 | – |
| CCN1CCN(Cc2ccc(NC(=O)c3ccc(C)c(NC(=O)c4ccno4)c3)cc2C(F)(F)F)CC1 | – | inactive |

| SMILES | activity change, negative = inhibition [%] | outcome |
| --- | --- | --- |
| Oc1c(N=NC(=S)Nc2ccccc2F)c2ccccc2n1Cc1ccc(F)cc1 | 11.3 | – |
| CCCN(CC)c1ncnc2[nH]ncc12 | -85.4 | – |
| Cc1ccccc1-n1nc(C)c2cc(C(=O)NC3CC3)sc21 | 16.1 | – |
| Cc1ccc(N2C(=O)c3ccccc3C2Nc2cccnc2)nc1 (centres undefined) | 10.4 | – |
| O=C(c1ccc(C#CC2(O)CCCCC2)cc1)N1CCN(C(c2ccccc2)c2ccccc2)CC1 | -14.9 | – |
| COc1ccc(C(c2c(C)n(C)n(-c3ccccc3)c2=O)c2c(C)n(C)n(-c3ccccc3)c2=O)c(OC)c1OC | 6.3 | – |
| Cc1ccccc1C(=O)NC(=S)Nc1ccc(N2CCN(C(=O)c3ccccc3)CC2)cc1 | 3.02 | – |
| COc1cccc(/C=N\NC(=O)c2ccc(C)nc2)c1 | 1.79 | – |
| O=C(N/N=C/c1c(O)ccc2ccccc12)c1cccnc1 | -94.7 | – |
| CC(CN1CCCCC1)OC(=O)c1ccc2c(c1)OCO2 (centres undefined) | -1.2 | – |
| N=C1S/C(=C\c2ccccc2)C(=O)N1c1ccc(F)cc1 | 5.19 | – |
| CN(C)S(=O)(=O)c1cccc(NC(=O)c2n[nH]c(=O)c3ccccc23)c1 | 7.35 | – |
| CCOc1ccc(-c2cc(C(=O)N/N=C/c3ccc(O)cc3)c3ccccc3n2)cc1 | 112 | – |
| Cc1c(NC(=O)c2cc(-c3cccs3)nc3ccccc23)c(=O)n(-c2ccccc2)n1C | 26.4 | – |
| Cc1ccc(-c2cc(C(=O)N/N=C/C=C/c3ccco3)c3ccccc3n2)cc1C | 79.6 | – |
| O=[N+]([O-])c1cccc(-c2ccc(/C=N/Nc3nc(N4CCCCC4)nc(N4CCCCC4)n3)o2)c1 | 41.5 | – |
| O=C(COC(=O)c1ccc(S(=O)(=O)NCc2ccco2)cc1)Nc1ccc(Cl)cn1 | 12.5 | – |
| CCOC(=O)/C=C(\C)Sc1cc(=O)oc2ccccc12 | -97.8 | – |
| COc1ccc([C@H]2N[C@]3(CCCN(Cc4ccco4)C3=O)[C@H]3C(=O)N(Cc4ccccc4)C(=O)[C@@H]23)cc1 | 0.261 | – |
| Cc1ccc(NC(=O)NNS(=O)(=O)c2ccc(Br)cc2)cc1 | -10.6 | – |
| CCN(Cc1ccncc1)C(=O)CCc1ccccc1 | 29.2 | – |
| Cc1c(/C(O)=C2/C(=O)C(=O)N(CCN3CCOCC3)C2c2ccccn2)cnn1-c1ccccc1 (centres undefined) | 0.373 | – |
| COC(=O)CCCC[C@@H]1SC[C@@H](NC(=O)OC)[C@@H]1NC(=O)OC | 19.4 | – |
| CN=C1S/C(=C\c2ccc(O)c(Br)c2)C(=O)N1C | 7.27 | – |
| C#CCN(C[C@@H]1[C@@H](OC(=O)NCC2CCCCC2)[C@@H](OC(=O)NCC2CCCCC2)Cn2c(=O)ccc(=O)n21)S(=O)(=O)c1ccc(C)cc1 | -99.9 | – |
| O=C(NOCc1ccccc1)c1ccc(Cl)cc1Cl | -18 | – |

| SMILES | activity change, negative = inhibition [%] | outcome |
| --- | --- | --- |
| S=C(NCC1CCCCC1)Nc1ccc(Oc2ccccc2)cc1 | 14.5 | – |
| CCN(CC(=O)NCc1ccc(F)cc1)CC(=O)Nc1cc(S(=O)(=O)N(C)C)ccc1C | -15.9 | – |
| COc1ccc(C(=O)CN(CCC(=O)O)S(=O)(=O)c2ccc([N+](=O)[O-])cc2)cc1 | 1.46 | – |
| O=C(Nc1ccc(N2CCOCC2)cc1)c1cn2ccccc2n1 | -2.87 | – |
| Cc1sc2ncnc(N3CCC(C(=O)Nc4ccccc4C(C)(C)C)CC3)c2c1C | -6.18 | – |
| Cc1cccc(NC(=S)N=Nc2c(O)n(C)c3ccc(S(=O)(=O)N4CCOCC4)cc23)c1 | 20.2 | – |
| C=CCn1c(O)c(N=NC(=S)Nc2ccccc2C)c2cc(S(=O)(=O)N3CCOCC3)ccc21 | 43.7 | – |
| CN1C(=O)C(CC(=O)NC2CCCCC2)SC1=Nc1ccccc1 (centres undefined) | -4.39 | – |
| COc1ccc(-c2ccc3c(c2)S(=O)(=O)c2cccc(C(=O)NCc4cc(C)oc4C(F)(F)F)c2C3=O)cc1OC | 6.54 | – |
| Cc1ccc(C(=O)Nc2cccc(C(F)(F)F)c2)cc1NC(=O)c1ccno1 | – | inactive |
| COc1cccc(C(=O)Nc2nc3ccccc3[nH]2)c1 | 31.9 | – |
| CCOc1ccc(/C=N/Nc2cc(N3CCOCC3)ncn2)c(O)c1 | -12.3 | – |
| Cn1cccc1CC(=O)NNC(=S)Nc1ccccc1Cl | -1.27 | – |
| COC(=O)C1=C(C)N(CCCC(=O)O)C(=O)NC1c1cccc(Cl)c1Cl (centres undefined) | -6.66 | – |
| COc1cc2cc(C(=O)N3CCN(c4ccccc4OC)CC3)[nH]c2cc1OC | 0.636 | – |
| O=C(Nc1cccc(C(=O)O)c1)Nc1ccccc1Cl | 25.4 | – |
| CCN(C(=O)c1cccc(NC(=O)c2ccccc2)c1)C1CCCCC1 | 56.7 | – |
| N=c1c(-c2nc3ccccc3[nH]2)cc(C(=O)c2cccs2)nn1-c1ccccc1 | 18.5 | – |
| CCCCCC(=O)N1CCN(c2ccc(C(C)=O)cc2F)CC1 | 12.2 | – |
| Cc1ccc(-c2csc(=Nc3cccnc3)n2CCCn2ccnc2)cc1C | -85.9 | – |
| COc1cc(/C=C(\C#N)c2ccccn2)ccc1OCc1ccccc1Cl | 9.75 | – |
| Cc1cc(/C=C2\Cc3ccccc3C2=O)c(C)n1-c1ccccc1 | 30.7 | – |
| CCCCNC(=S)Nc1ccc([N+](=O)[O-])cc1 | -9.38 | – |
| CC(=O)NC(CCS(C)(=O)=O)C(=O)Nc1ccc(Cl)c(Cl)c1 (centres undefined) | -4.89 | – |
| C=C1C(=O)C2=CC1CCC(=O)C1(C)CCC(OC(C)=O)C(C)(C)C1CC2O (centres undefined) | -98.8 | – |
| O=C(NCC1CCOCC1)c1ccc(OC2CCN(Cc3ccccn3)CC2)cc1 | 14.1 | – |

| SMILES | activity change, negative = inhibition [%] | outcome |
| --- | --- | --- |
| CCc1ccc(/C=N/NC(=O)c2ccccn2)cc1 | -0.532 | – |
| Cc1ccsc1-c1nc(CSCC(=O)N2CCN(c3ccccc3)CC2)c(C)o1 | 44.4 | – |
| CCCSc1nc2cc(S(=O)(=O)N3CCOCC3)ccc2n1CC | 19.4 | – |
| CC(C)OCCCNC(=O)C1CCC(CNS(=O)(=O)c2ccccc2)CC1 (centres undefined) | -9.46 | – |
| NC1=NC(=O)NC1(c1ccccc1)c1ccccc1 | 2.06 | – |
| Cc1cc(=S)[nH]c2ccccc12 | 3.44 | – |
| CCOCCCn1c(=S)[nH]c2ncccc2c1=O | -10.1 | – |
| C=CCn1c(O)c(N=NC(=S)Nc2cccc(C)c2)c2ccccc21 | 18.7 | – |
| Cn1nc(-c2ccc(N3CCOCC3)c(NS(=O)(=O)c3ccccc3)c2)c2ccccc2c1=O | 24.4 | – |
| CCN(CC)c1ccc(/C=N/NC(=O)c2ccc3nc[nH]c3c2)c(O)c1 | -65.3 | – |
| C(=N\Nc1nc2ccccc2[nH]1)/c1cccc2nccnc12 | 30.3 | – |
| CCN(CC)S(=O)(=O)c1ccc(N/N=C/c2ccc(O)cc2O)nc1 | -89.9 | – |
| COc1cccc(/C=N/Nc2nc3ccccc3[nH]2)c1O | -89.9 | – |
| Cc1ccc(/C=C/c2nc3ccccc3c(=O)[nH]2)cc1 | -9.47 | – |
| CCN(CC)c1ccc(NC(=O)c2cccc(F)c2)c(C)c1 | 163 | – |
| Cc1cc(C)cc(C(=O)NCCC(=O)NCc2cc(=O)n(C)c(=O)n2C)c1 | 15.2 | – |
| O=C(CSc1nnc(-c2cccc(S(=O)(=O)N3CCOCC3)c2)n1C1CCCCCC1)NCc1ccccc1 | 20.6 | – |
| CN(C)CC(C)(C)CNS(=O)(=O)c1ccc(OC(F)(F)F)cc1 | 13.2 | – |
| COc1ccc2[nH]c3c(=O)n(CCCCC(=O)N4CCC(C(N)=O)CC4)c(=S)[nH]c3c2c1 | 21.2 | – |
| COc1ccc2cc(C(N)=O)/c(=N\NC(=O)c3ccccc3)oc2c1 | -14.7 | – |
| CN(C)/C=C/C(=O)c1ccc2noc(-c3ccccc3)c2c1 | -15.5 | – |
| N#Cc1c(NC(=O)CCCC(=O)O)sc2c1CCCCC2 | 9.82 | – |
| CC(C)[C@H](N[C@@H](C)c1ccccc1)c1c(O)ccc2ccccc12 | -4.13 | – |
| CC(=O)c1c(C)[nH]c(C(=O)Nc2ccc(C)cn2)c1C | 39.2 | – |
| COc1ccc(Nc2oc(COc3ccccc3OC)nc2C#N)cc1 | 20.2 | – |
| COc1cc2nc(NC(=O)c3ccco3)sc(=O)c2cc1OC | -12.1 | – |
